Reference: PubChem BioAssay
Values without a mark were called inactive. Activity calls are given as the source filed them. No rule for the calls is given here.

Legend:
[1] = test system: Botulinum neurotoxin type F light chain protease (Clostridium botulinum); experiment: Botulinum neurotoxin type F light chain protease inhibition, multiplex microsphere flow cytometry, validation set (AID 588459); conditions: multiplex microsphere protease substrate cleavage assay, at 10 µM, stronger effect = higher value
[2] = target: Botulinum neurotoxin type A (Clostridium botulinum) (UniProt P0DPI0); experiment: BoNT/A light chain protease inhibitors, biochemical, multiplex microsphere flow cytometry, validation set (AID 588460); conditions: at 10 µM, stronger effect = higher value
Sequence of Botulinum neurotoxin type A (Clostridium botulinum) (P0DPI0 whole entry, looked up): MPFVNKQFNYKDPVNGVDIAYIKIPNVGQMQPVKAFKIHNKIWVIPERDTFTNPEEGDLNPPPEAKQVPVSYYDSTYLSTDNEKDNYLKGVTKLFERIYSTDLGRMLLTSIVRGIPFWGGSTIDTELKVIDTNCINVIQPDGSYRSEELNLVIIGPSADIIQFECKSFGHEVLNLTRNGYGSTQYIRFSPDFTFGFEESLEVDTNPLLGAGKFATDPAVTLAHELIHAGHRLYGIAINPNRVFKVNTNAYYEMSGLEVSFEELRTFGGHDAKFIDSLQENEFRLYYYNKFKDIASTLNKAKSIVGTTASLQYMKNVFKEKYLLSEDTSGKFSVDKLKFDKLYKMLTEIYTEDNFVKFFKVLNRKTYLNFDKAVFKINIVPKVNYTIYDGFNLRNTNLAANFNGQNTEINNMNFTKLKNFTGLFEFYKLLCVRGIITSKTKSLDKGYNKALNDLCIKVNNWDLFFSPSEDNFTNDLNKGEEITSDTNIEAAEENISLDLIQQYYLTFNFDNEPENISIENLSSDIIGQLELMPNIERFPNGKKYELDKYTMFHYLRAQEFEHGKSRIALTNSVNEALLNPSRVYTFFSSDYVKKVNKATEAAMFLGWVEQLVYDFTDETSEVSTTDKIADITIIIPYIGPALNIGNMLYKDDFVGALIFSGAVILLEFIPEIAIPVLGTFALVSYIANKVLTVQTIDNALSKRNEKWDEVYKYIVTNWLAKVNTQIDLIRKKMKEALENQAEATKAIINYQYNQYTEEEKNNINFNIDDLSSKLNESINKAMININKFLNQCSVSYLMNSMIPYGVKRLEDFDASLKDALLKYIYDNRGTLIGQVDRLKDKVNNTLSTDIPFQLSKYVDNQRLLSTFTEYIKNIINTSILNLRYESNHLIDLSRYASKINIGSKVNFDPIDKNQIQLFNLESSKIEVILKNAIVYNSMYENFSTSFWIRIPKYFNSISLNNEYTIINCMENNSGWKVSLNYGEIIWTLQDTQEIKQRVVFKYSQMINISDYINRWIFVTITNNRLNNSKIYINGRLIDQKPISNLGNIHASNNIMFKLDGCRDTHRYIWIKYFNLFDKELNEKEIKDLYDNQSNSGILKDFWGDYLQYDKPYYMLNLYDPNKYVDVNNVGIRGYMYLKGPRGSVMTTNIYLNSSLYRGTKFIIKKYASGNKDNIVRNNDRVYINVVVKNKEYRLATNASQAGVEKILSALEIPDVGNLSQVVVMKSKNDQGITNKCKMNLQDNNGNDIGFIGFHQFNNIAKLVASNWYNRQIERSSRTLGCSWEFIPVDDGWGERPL

[3] = target: Lethal factor (Bacillus anthracis) (UniProt P15917); experiment: Lethal factor protease inhibitors, Bacillus anthracis, multiplex microsphere cleavage assay, validation set (AID 588461); conditions: flow cytometry, at 10 µM, stronger effect = higher value
Sequence of Lethal factor (Bacillus anthracis) (P15917 whole entry, looked up): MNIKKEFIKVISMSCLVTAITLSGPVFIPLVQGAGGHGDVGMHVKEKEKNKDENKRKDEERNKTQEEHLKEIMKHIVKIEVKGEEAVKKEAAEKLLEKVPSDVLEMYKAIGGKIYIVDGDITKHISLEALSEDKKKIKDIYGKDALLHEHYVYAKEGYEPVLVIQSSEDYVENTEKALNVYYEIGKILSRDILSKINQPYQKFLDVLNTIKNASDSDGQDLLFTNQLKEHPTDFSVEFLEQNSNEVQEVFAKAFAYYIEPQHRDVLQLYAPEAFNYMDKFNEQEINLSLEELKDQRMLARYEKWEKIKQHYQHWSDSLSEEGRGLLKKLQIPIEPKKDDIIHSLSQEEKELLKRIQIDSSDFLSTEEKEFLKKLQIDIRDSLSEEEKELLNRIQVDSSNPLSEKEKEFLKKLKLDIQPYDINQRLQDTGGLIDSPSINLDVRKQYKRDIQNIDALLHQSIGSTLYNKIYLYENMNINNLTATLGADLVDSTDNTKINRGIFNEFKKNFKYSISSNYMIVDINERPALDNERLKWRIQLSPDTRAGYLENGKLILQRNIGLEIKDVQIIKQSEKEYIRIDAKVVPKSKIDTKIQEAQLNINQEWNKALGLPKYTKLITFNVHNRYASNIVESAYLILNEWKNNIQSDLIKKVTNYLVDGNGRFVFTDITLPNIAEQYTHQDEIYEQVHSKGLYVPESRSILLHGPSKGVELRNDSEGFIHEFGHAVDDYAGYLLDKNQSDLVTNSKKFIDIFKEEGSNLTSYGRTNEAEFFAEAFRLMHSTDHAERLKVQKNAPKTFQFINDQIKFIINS

Compound | inhibition [1] | inhibition [2] [%] | inhibition [3] [%]
COC(=O)C1=C(C)NC(C)=C([N+](=O)[O-])C1c1ccccc1C(F)(F)F (configuration not stated) | -0.4% | -1 | -11.2
CCCCN1C[C@H](O)[C@@H](O)[C@H](O)[C@H]1CO | 1.9% | -1 | 0.7
CC(=O)N1CC23C=CC(CC2CC12CCCCCC2)O3 (configuration not stated) | 1.3% | -1.4 | 1.3
CCN(CCCCOC(=O)c1ccc(OC)c(OC)c1)C(C)Cc1ccc(OC)cc1 (configuration not stated) | -0.4% | -2.7 | -2.8
CC(C(=O)O)c1ccc(N2Cc3ccccc3C2=O)cc1 (configuration not stated) | 1.4% | -1.6 | -4.3
C[N+]1(C2CCC3CCCC2C3O)CCCCC1 (configuration not stated) | 1.7% | 2.4 | -3.7
CCOCC(=O)Nc1ccccc1C(=O)N1CCOCC1 | 32.5% (active) | 14.3 | 6.3
CCn1cc(C(=O)O)c(=O)c2cc(F)c(N3CCNCC3)cc21 | -0.1% | -0.5 | 2.3
Clc1ccc2c(c1)C(N1CCNCC1)=Nc1ccccc1O2 | 3.1% | 2.2 | -6.2
Cc1ccc(CN2CCN(Cc3cn[nH]c3C3CCCCC3)CC2CCO)cc1 (configuration not stated) | -1.3% | -0.4 | -2.1
CC1(C)CC(=O)c2cn3c(nc2C1)nc1ccccc13 | 1% | -0.2 | 0
CNc1c2c(nn1C)CCCC2 | 0.6% | -1.3 | -3.5
CCOc1ccc(NC(=O)N[C@@H](CCSC)C(=O)OC)cc1 | -0.6% | -1.8 | -4.6
COc1ccccc1C(CC(=O)Nc1ccccc1C)c1ccc(OC(C)C)cc1 (configuration not stated) | -0.1% | -0.8 | -7.4
COc1cc(OC)c2c(C)c(Cl)c(=O)oc2c1 | 1.9% | -0.8 | -3.3
O=C(CCCCC(=O)NC1CCCC1)NC1CCCC1 | 1.5% | 0.2 | -3.4
CCc1cc2c(=O)c(-c3nc4ccccc4n3C)coc2c(CN2CCN(C)CC2)c1O | -0.9% | 0.3 | -2.8
Fc1ccc(-c2cc(-c3ccccc3)nc(-n3cccn3)n2)cc1 | -6.3% | -0.2 | 2.3
O=C(NCc1ccco1)/C(=C\C=C\c1ccccc1)NC(=O)c1ccccc1Br | -0.5% | 0 | 1.6
CC(=O)OCC(=O)[C@@]12OC3(CCCC3)O[C@@H]1C[C@H]1[C@@H]3CCC4=CC(=O)C=C[C@]4(C)[C@@]3(F)[C@@H](O)C[C@@]12C | 0.8% | -0.9 | -0.7
Cc1c(OCC(F)(F)F)ccnc1CS(=O)c1nc2ccccc2[nH]1 (configuration not stated) | -1% | -0.5 | -2.4
Cc1ccc2nc(NC3=NC(CC(=O)O)C(=O)N3)nc(C)c2c1 (configuration not stated) | -1.7% | -1 | -4.8
O=C1CC(c2ccc(O)cc2)Oc2cc(O)cc(O)c21 (configuration not stated) | -2.6% | -1.8 | -0.4
Cc1ccc(/C=N/NC(=O)C2(C)CC2(Br)Br)cc1 (configuration not stated) | 1.3% | -0.4 | -5.6
COc1ccc(C(=O)CC2OC(=O)c3c2ccc(OC)c3OC)cc1 (configuration not stated) | 0.2% | 0.7 | 3.4
COc1ccc(CCN=CC2=C(O)CC(C)(C)CC2=O)cc1 | 1.2% | -0.7 | -4.5
COc1ccc(-n2cc(CNCc3cccnc3)c(-c3cccc(F)c3)n2)cc1 | -3.6% | -0.7 | -8.2
COc1cccc2c(=O)c3ccccc3oc12 | 12.6% | 3.9 | -4.2
COc1cc2nc(-c3ccccc3)nc(N3CCCC3)c2cc1OC | -1.8% | -1.5 | -4.3
